In PubChem BioAssay AID624330 (Southern Research Specialized Biocontainment Screening …, 2012):
Out of some 340,000 compounds screened, about 2,100 (0.62%) were called active.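 Rule for the calls: active = first-screen hits whose inhibition reached a set limit at any dose in the follow-up dose series; inconclusive = inhibition above the set first-screen limit but never retested; inactive = the rest.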 Not all results are given here. Potency and affinity values are given separately.

What follows are compounds tested against Rac GTPase-activating protein 1 (Homo sapiens) (UniProt Q9H0H5) (assay: MgcRacGAP GTPase-activating activity inhibitors, confirmation, biochemical, ADP Hunter fluorescence, primary and confirmatory (AID 624330;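 note: fluorescence reports GDP produced by GAP-driven GTP hydrolysis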)). Conditions: MgcRacGAP-stimulated Rac1 GTP hydrolysis, at 30 µM, active compounds read high, GST-tagged Rac1 F28L mutant substrate.
Chain of Rac GTPase-activating protein 1 (Homo sapiens) (Q9H0H5 whole entry, looked up): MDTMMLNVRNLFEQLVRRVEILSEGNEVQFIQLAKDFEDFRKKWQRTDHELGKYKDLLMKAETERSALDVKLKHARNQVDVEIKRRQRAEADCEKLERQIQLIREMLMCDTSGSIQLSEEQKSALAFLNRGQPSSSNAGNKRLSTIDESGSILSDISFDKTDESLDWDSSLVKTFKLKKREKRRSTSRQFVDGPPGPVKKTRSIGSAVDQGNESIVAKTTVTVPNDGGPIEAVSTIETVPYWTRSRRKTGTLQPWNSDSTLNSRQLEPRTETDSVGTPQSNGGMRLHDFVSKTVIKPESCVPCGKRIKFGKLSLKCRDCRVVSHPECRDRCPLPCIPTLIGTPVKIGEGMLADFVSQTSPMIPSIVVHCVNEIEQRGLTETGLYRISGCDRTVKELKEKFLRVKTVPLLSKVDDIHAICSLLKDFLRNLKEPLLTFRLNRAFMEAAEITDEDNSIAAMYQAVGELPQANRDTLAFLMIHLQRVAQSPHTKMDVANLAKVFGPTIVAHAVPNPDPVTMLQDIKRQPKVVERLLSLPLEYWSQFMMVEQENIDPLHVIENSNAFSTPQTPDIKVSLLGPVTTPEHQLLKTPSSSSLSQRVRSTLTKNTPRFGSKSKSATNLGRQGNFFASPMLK

inhibition, inactive:
Cc1cc(C)cc(Nc2c3c(nc4ncnn24)CCC3)c1 8.12%, CCC1=C(OC(=O)N(CC)CC)N2C(=O)OC(=NCCOC)[C@]2(Cc2ccccc2)[C@H]2C1=CC[C@H]1C(=O)N(CC(=O)OC)C(=O)[C@H]12 11.9%, CN(C(=O)c1cccc(NC(=O)Cc2ccc(NC(=O)C3CCN(C(=O)C4CC4)CC3)cc2)c1)C1CCC1 6.53%, O=C(NCc1cccnc1)C1CC(c2cccc(Br)c2)=NO1 (configuration not stated) 0.07%, CC(C(=O)NCc1ccc(F)cc1)c1ccc([N+](=O)[O-])cc1 (configuration not stated) 8.32%, CN1CCN(S(=O)(=O)c2ccc(Oc3ccc(F)cc3Br)nc2)CC1 6.58%, CCC1CCCCN1C(=S)NC(=O)c1cc(Br)ccc1Cl (configuration not stated) 4.56%, CCc1nnc(NC(=O)Cn2nnc(-c3ccccc3F)n2)s1 5.2%, CCCCCn1c2c(c(=N)c3ccccc31)CCC2 7.04%, CCCCCCCn1c2c(c(=N)c3ccccc31)CCC2 9.88%, O=C(CN1CCC(NC(=O)Nc2ccccc2)CC1)Nc1ccccc1F 5.94%, Cc1ccc(S(=O)(=O)N(C)c2ccccc2C(=O)N2CCOCC2)cc1 6.35%, O=C(Cc1ccc(Br)cc1)NCCc1ccc(F)cc1 9.29%, COc1ccc(S(=O)(=O)NC(C)C(=O)N2CCCC2)cc1Cl (configuration not stated) 1.21%, Cc1ccc(-c2csc(Nc3ccccn3)n2)cc1 14%, COc1cccc(Nc2nc(-c3cccnc3)cs2)c1 10.7%, Cc1ccnc(Nc2nc(-c3ccc(O)cc3O)cs2)c1 15.2%, Cc1cccc(Nc2nc(-c3ccc(O)cc3O)cs2)n1 -2.8%, c1ccc(-c2csc(Nc3ccccn3)n2)cc1 13.5%, CCOc1ccc(Nc2nc(-c3cccnc3)cs2)cc1 6.12%, CN(C)c1ccc(Nc2nc(-c3cccnc3)cs2)cc1 14.4%, COc1ccc(-c2csc(Nc3ccccc3)n2)cc1 15.5%, Cc1cccc2cc(COC(=O)COc3ccccc3)c(=O)[nH]c12 12%, CCC(=O)Oc1ccc(NC(=O)CSCc2ccccc2)cc1 13.9%, COc1ccc(CCNC(=O)COC(=O)Cc2ccccc2[N+](=O)[O-])cc1 3.96%, CCOC(=O)c1ccc(S(=O)(=O)N2CC(=O)Nc3ccccc32)cc1 8.64%, c1cncc(Nc2nc(-c3ccncc3)cs2)c1 6.09%, Cc1nc2ncccn2c1-c1csc(Nc2ccccc2)n1 11%, c1coc(CNc2nc(-c3ccncc3)cs2)c1 5.25%, c1ccc(-c2csc(Nc3ncccn3)n2)cc1 0.5%, CC(=O)Nc1ccc(-c2csc(Nc3ncccn3)n2)cc1 7.36%, Cc1ccc(Nc2nc(-c3c(C)nc4ncccn34)cs2)cc1 11.3%, COc1ccc(-c2csc(NCc3ccco3)n2)cc1 12%, c1ccc(-c2csc(Nc3cccnc3)n2)cc1 3.24%, O=C(O)CN1C(=O)NC2(CCc3ccccc32)C1=O (configuration not stated) 2.93%, Cc1noc(C)c1S(=O)(=O)N1CCCC(C(=O)NCC2CCCO2)C1 (configuration not stated) 4.53%, COc1ccc(NC2CCCN(C(=O)CCCN3CCCCC3=O)C2)cc1 (configuration not stated) 29.9%, CC(C)c1ccc(NC2CCCN(C(=O)CCN3Cc4ccccc4C3=O)C2)cc1 (configuration not stated) 4.84%, COc1ccc(NC2CCCN(C(=O)CCN3CCOCC3)C2)cc1 (configuration not stated) 12.5%, COc1ccc(NC2CCCN(C(=O)CN3CCOC3=O)C2)cc1OC (configuration not stated) 22.5%, CC(C)c1ccc(NC2CCCN(C(=O)CCN3CCCO3)C2)cc1 (configuration not stated) 2.53%, CC(C)c1ccc(NC2CCCN(C(=O)CN3CCOC3=O)C2)cc1 (configuration not stated) 8.4%, CN1OC[C@@H]2CN(Cc3cc(Cl)cc(Cl)c3)[C@H](c3cccc(-c4ccc(C#N)cc4)c3)C[C@@H]21 13.8%, COc1ccc(OCc2nnc(SCC(=O)N3CCCC3)o2)cc1 5.88%, CC1CN(Cc2ccccc2Cl)CC(C)O1 (configuration not stated) 16.3%, O=C(COc1ccccc1[N+](=O)[O-])Nc1cccc(C(=O)Nc2ccccc2C(=O)O)c1 17.3%, C=CCC1NS(=O)(=O)O[C@H](CCCC)[C@@H]1O (some centres not stated) -14.4%, O=C(O)CCC(=O)OCCc1cc2ccccc2c(=O)o1 -1.63%, O=C(c1ccc(=O)n(Cc2ccc(Cl)c(Cl)c2)c1)N1CCOCC1 1.2%, CC(C)N1C(=O)CSC1c1ccc(Br)cc1 (configuration not stated) 9.21%, O=C(N/N=C/c1cccc2ccccc12)c1cccnc1 7.15%, COc1ccc(/C=N/NC(=O)c2cccnc2)c2ccccc12 10.9%, Cc1ccsc1/C=N/NC(=O)c1cccnc1 6.67%, Cc1ccccc1/C=N/NC(=O)c1cccnc1 4.63%, COc1ccccc1CNC(=O)CCNS(=O)(=O)/C=C/c1ccc(C)cc1 -0.75%, COc1cc(NC(C)CCCN)c2ncccc2c1Oc1ccccc1 (configuration not stated) 1.99%, COc1cc(N)c2ncccc2c1Cl 7.55%, COc1cc(N)c2ncccc2c1Br 20%, Nc1ccc(Br)c2cccnc12 9.68%, COc1cc(NC(=O)c2cccnc2SC)cc(OC)c1OC 9.4%, COc1cc(NC(C)CCCN)c2ncccc2c1 (configuration not stated) -2.49%, CCOC(=O)N1CCN(c2ccc(N3C(=O)CCCC3=O)cc2[N+](=O)[O-])CC1 4.36%, O=C(CCNS(=O)(=O)c1ccc2[nH]c(=O)oc2c1)Nc1ccccc1 -24.4%, COc1ccc(OC)c(C(C[N+](=O)[O-])c2c(C)cc3ccccn23)c1 (configuration not stated) 5.52%, Cc1c(N2CCCCC2)[nH]c2ccccc12 8.41%, Cc1cccc(OCC(=O)Nc2ccc(N3CCN(C(=O)c4ccco4)CC3)cc2)c1C 8.56%, Cn1c(-c2ccc(F)cc2)cnc1NCc1cccc(F)c1 9.97%, Cn1c(-c2ccc(Br)cc2)cnc1NCc1cccnc1 18.7%, COc1cc(CNc2ncc(-c3ccc(Br)cc3)n2C)cc(OC)c1OC 29.8%, Cn1c(-c2ccc(F)cc2)cnc1NCc1ccc(F)cc1 16.6%, Cn1c(-c2cccc(Br)c2)cnc1NCc1cccnc1 29.7%, Cn1c(-c2ccc(Br)cc2)cnc1NCc1ccc(C#N)cc1 21.2%, C[C@H](CO)N1C[C@H](C)[C@@H](CN(C)S(=O)(=O)c2ccc(F)cc2)Oc2c(NC(=O)Cc3ccccc3)cccc2C1=O 9.78%, CCCc1nc2ccccc2c(=O)n1NC(=O)c1c(O)c2ccccc2n(C)c1=O -1.3%, O=C1Nc2ccccc2C1=Nc1ccc(F)cc1 6.47%, Cc1ccc(N=C2C(=O)Nc3ccccc32)cc1C 1.21%, COc1cccc(NC(=O)C(c2ccccc2)N2CCNC(=O)C2)c1 (configuration not stated) -3.03%, CN(CC(=O)Nc1c(Cl)cccc1Cl)C(=O)Cc1ccc2c(c1)CCC2 4.3%, COc1ccc(/C=C/c2ccc3ccccc3[n+]2C)cc1OC -0.83%, CC[n+]1c(/C=C/c2ccc(OC(C)=O)c(OC)c2)ccc2ccccc21 27%, O=C(/C=C/Nc1ccc(F)cc1)c1cccs1 8.26%, Cc1ccc(N/C=C/C(=O)c2cccs2)cc1 1.9%, COc1ccc(C)cc1N(CC(=O)Nc1cccnc1)S(=O)(=O)c1ccc(C)cc1 3.72%, O=C(CCSc1nnc(-c2ccco2)o1)Nc1ccc(Cl)cc1 5.12%, Cc1ccc(S(=O)(=O)N2CCOCC2)cc1C(=O)NC1CCCC1 6.35%, COC(=O)c1cccc(/C=N/NC(N)=S)c1O 14.2%, NC(=S)N/N=C/c1ccccc1O 10.3%, COc1ccc(N(C(C)=O)S(=O)(=O)c2cc(OC)ccc2OC)cc1 12.7%, COc1ccc(N2CCN(c3ccc(N)cc3C#N)CC2)cc1 27.6%, COc1ccc(C(=O)N2CCN(c3ncccn3)CC2)cc1 0.88%, COc1ccnc(N2CCN(c3ccccc3)CC2)c1C#N 8.98%, COc1cccc(N2CCN(c3ncccn3)CC2)c1 5.71%, COc1ccc(C(=O)NCC(=O)OCc2ccc(Br)cc2)cc1 11.1%, CC(c1nccs1)N(C)C(=O)CCc1nnc(Cc2c[nH]c3ccccc23)o1 (configuration not stated) 11.5%, O=C1/C(=C/c2ccc(O)cc2)SC(=S)N1CC1CCCO1 (configuration not stated) 31.1%, COC(=O)C1=C(C)N(CC2CCCO2)C(=O)C1 (configuration not stated) 4.38%, O=C(N/N=C/c1ccc(-c2ccccc2C(=O)O)o1)c1cccs1 11.8%, COc1ccc(-c2noc(-c3ccccc3C(=O)NCc3ccco3)n2)cc1 8.25%, CCCNC(=O)CN1CCN(c2cc3ccccc3c(Cl)n2)CC1 4.31%, CC(=O)Nc1ccc(Oc2nc(C(F)(F)F)nc3ccccc23)cc1 11.9%, Cc1cccc(Oc2nc(-c3ccccn3)nc3ccccc23)c1 11.2%, CC(C)(C)S(=O)(=O)N1C[C@@H]2CC/C=C\C/C(c3ccccc3)=C\2[C@H]1CCO 6.06%
